Compound activity deposited in PubChem by several laboratories.
PP1 inh: PP1-alpha phosphatase inhibitors, primary screen, counter-screen for PP5 inhibitor project, biochemical, fluorescence, OMFP substrate, single point; Serine/threonine-protein phosphatase PP1-alpha catalytic subunit (Homo sapiens), P62136; purified PP1alpha; inhibition, % at 6.7 µM; 320,000 compounds, 0.9% hits;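 active = inhibition above the mean inhibition of all tested compounds plus 3 SD, computed separately for each screening campaign, cut at about 15% in these data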
PP5 primary: PP5 phosphatase inhibitors, primary screen, biochemical, fluorescence. Serine/threonine-protein phosphatase 5 (Homo sapiens), P53041. inhibition, % at 6.7 µM. 320,000 compounds, 0.18% hits. AID 1987, 2009. purified PP5c, OMFP substrate fluorescence;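 active = inhibition above the campaign's mean inhibition across all tested compounds plus 3 SD, cut at about 9.5% in these data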
Target sequence (P53041 whole entry, looked up): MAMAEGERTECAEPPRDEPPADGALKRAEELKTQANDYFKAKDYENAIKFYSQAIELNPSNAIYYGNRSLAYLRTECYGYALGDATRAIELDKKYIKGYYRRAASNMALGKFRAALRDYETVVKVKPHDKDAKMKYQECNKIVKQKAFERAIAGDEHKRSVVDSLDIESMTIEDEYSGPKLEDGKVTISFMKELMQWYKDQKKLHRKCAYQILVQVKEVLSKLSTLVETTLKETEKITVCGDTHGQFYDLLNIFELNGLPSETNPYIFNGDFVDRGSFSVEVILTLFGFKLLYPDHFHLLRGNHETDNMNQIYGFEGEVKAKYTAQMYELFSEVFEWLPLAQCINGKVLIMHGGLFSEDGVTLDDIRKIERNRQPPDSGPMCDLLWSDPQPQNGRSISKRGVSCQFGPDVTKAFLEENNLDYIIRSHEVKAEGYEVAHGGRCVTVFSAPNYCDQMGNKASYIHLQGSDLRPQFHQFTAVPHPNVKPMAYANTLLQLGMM
IDE cell inh: human IDE inhibitors in live cells, primary screen, fluorescence polarization, HEK cells, FAbetaB substrate; inhibition, % at 5.59 µM; 320,000 compounds, 0.41% hits; FAbetaB cleavage;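 active = percent inhibition above the average of all tested compounds plus 3 SD, set per screening campaign, cut at about 16% in these data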;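 also: IDE supplied by intact live HEK cells; FP after avidin binding of uncleaved biotin substrate so inhibition keeps polarization high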
SKKanGAS inh: S. pyogenes SKKanGAS growth inhibitors in kanamycin, primary screen, streptokinase expression inhibitor project, SKKanGAS strain, BacTiter-Glo luminescence | 6 h | inhibition, % at 7.5 µM | 300,000 compounds, 1.3% hits;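 active = mean replicate score, as percent of positive control median, at least 50; inconclusive = mean below 50 but one replicate at or above 50; inactive = mean and every replicate below 50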;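 also: strain carries kanamycin resistance gene driven by streptokinase promoter and grows in 40 µg/ml kanamycin; loss of luminescence reflects streptokinase promoter inhibition or plain growth inhibition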
IDE act: human IDE activators in live cells, primary screen, fluorescence polarization, HEK cells, FAbeta-B substrate | 340,000 compounds, 0.073% hits | Insulin-degrading enzyme (Homo sapiens), P14735 | FAbeta-B cleavage; 0% vehicle, 100% cell-free pure enzyme wells | AID 493087, 2011 | activation, % at 5.96 µM;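 active = activation above the mean of all tested compounds plus 3 SD, set per screening campaign, cut at about 17% in these data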
Granule exo inh: LAMP-1 surface exposure blockers, TALL-104 cells – cell-based, flow cytometry, MLPCN library, primary screen; 360,000 compounds, 0.66% hits; AID 651702, 2012; TALL-104 LAMP-1 surface exposure; cells stimulated with thapsigargin and PMA; inhibition, % at 10 µM;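 active = inhibition above about 55%, limit read from the data; inconclusive = no clear call, values can overlap the other calls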
IDE inh confirm: human IDE inhibitors in live cells, confirmation, fluorescence polarization, HEK cells, FAbetaB substrate; 1,200 compounds, 51% hits; AID 435028, 2010; FAbetaB cleavage; inhibition, % at 5.59 µM; shares compounds with IDE cell inh;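 active = mean inhibition across triplicate wells above the cutoff set by the earlier primary insulin-degrading enzyme screen, cut at about 16% in these data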
HEK cytotox: cytotoxicity in HEK cells, cytotoxicity control for IDE inhibitor project, cell-based, luminescence. HEK293 cytotoxicity, ATP luminescence. 1,200 compounds, 28% hits. shares compounds with IDE cell inh. AID 449730, 2010. inhibition, % at 5.59 µM; in the data active = inhibition above about 22%
Numbers stand for hits. This is a sample that favours compounds with a hit; in the whole collection about 2.8% have one here.

For COc1cc(/C=C/c2ccc3cccc(OC)c3n2)c(OC(C)=O)c([N+](=O)[O-])c1 the results were PP1 inh inactive, PP5 primary inactive, IDE cell inh inactive, SKKanGAS inh inactive, IDE act inactive and Granule exo inh inactive.
N#C/C(=C/c1ccncc1)c1nc2ccccc2s1 was read as PP1 inh inactive, PP5 primary inactive, IDE cell inh 43.9, SKKanGAS inh inactive, IDE act inactive, Granule exo inh inactive, IDE inh confirm inactive and HEK cytotox inactive.
For Cc1ccc(N=Cc2sc(O)c3ccccc23)cc1 the results were PP1 inh inactive, PP5 primary inactive, IDE cell inh 36, SKKanGAS inh inactive, IDE act inactive, Granule exo inh inactive, IDE inh confirm 57 and HEK cytotox inactive.
`Cc1oc2cc3oc(=O)c(CCC(=O)N4C[C@H]5C[C@@H](C4)c4cccc(=O)n4C5)c(C)c3cc2c1C` gave PP1 inh inactive, PP5 primary inactive, IDE cell inh 18, SKKanGAS inh inactive, IDE act inactive, Granule exo inh inactive, IDE inh confirm inactive and HEK cytotox inactive.
Screening O=C(NCc1nnc(SCC(=O)N2CCCCC2)o1)c1c(F)cccc1Cl returned PP1 inh inactive, PP5 primary inactive, IDE cell inh inactive, SKKanGAS inh inactive, IDE act inactive and Granule exo inh inactive.
For CCOCCCNC(=S)N1CCCN(c2nc3cc(C)c(C)cc3cc2C#N)CC1 the results were PP1 inh inactive, PP5 primary inactive, IDE cell inh 21.0, SKKanGAS inh inactive, IDE act inactive, Granule exo inh inactive, IDE inh confirm inactive and HEK cytotox inactive.
`O=C(N/N=C/c1c(O)ccc2ccccc12)c1ccc(CO)nc1` gave PP1 inh inactive, PP5 primary inactive, IDE cell inh 27, SKKanGAS inh inactive, IDE act inactive, Granule exo inh inactive, IDE inh confirm 39 and HEK cytotox 73.
`COc1ccccc1-c1cc(C(F)(F)F)nc(S(=O)(=O)CCCC(=O)NC(C)C)n1` gave PP1 inh inactive, PP5 primary inactive, IDE cell inh inactive, SKKanGAS inh inactive, IDE act inactive and Granule exo inh inactive.
Screening Nc1nnnn1/N=C/c1cc(Cl)cc(Cl)c1O returned PP1 inh inactive, PP5 primary inactive, IDE cell inh 19, SKKanGAS inh inactive, IDE act inactive, Granule exo inh inactive, IDE inh confirm 43 and HEK cytotox inactive.
`CCCc1cc(C(=O)Nc2ccc(C(=O)c3ccccc3)cc2)n(C)n1` gave PP1 inh inactive, PP5 primary inactive, IDE cell inh 18.8, SKKanGAS inh inactive, IDE act inactive, Granule exo inh inactive, IDE inh confirm inactive and HEK cytotox 23.1.
For O=C1/C(=C/c2ccc(N3CCCC3)cc2)NC(=S)N1C1CC1 the results were PP1 inh inactive, PP5 primary inactive, IDE cell inh 89.6, SKKanGAS inh inactive, IDE act inactive, Granule exo inh inactive, IDE inh confirm 119.9 and HEK cytotox 26.9.
For CC1CCN(c2ccc3c(c2)S(=O)(=O)c2cccc(C(=O)O)c2C3=O)CC1 the results were IDE cell inh 31.7, IDE act inactive, Granule exo inh inactive, IDE inh confirm 47.9 and HEK cytotox inactive.
Cn1c(Sc2ccc(Cl)cc2)c(C=O)c2ccccc21 was read as PP1 inh inactive, PP5 primary inactive, IDE cell inh inactive, SKKanGAS inh inactive, IDE act inactive and Granule exo inh inactive.
`O=Cc1ccc(N2CCCC2)o1` gave PP1 inh inactive, PP5 primary inactive, IDE cell inh inactive, SKKanGAS inh inactive, IDE act inactive and Granule exo inh inactive.
Screening CC(C)OCCCNC1=C(Cl)C(=O)c2ccccc2C1=O returned PP1 inh inactive, PP5 primary inactive, IDE cell inh inactive, SKKanGAS inh inactive and Granule exo inh inactive.
Screening COc1cc(/C=C2/SC(=S)N(c3c(C)n(C)n(-c4ccccc4)c3=O)C2=O)ccc1O returned PP1 inh inactive, PP5 primary inactive, IDE cell inh 17.5, SKKanGAS inh inactive, IDE act inactive, Granule exo inh inactive, IDE inh confirm 45.6 and HEK cytotox inactive.
Cc1ccn2c(=O)nc(SCC(=O)Nc3ccc4c(c3)OCCO4)nc2c1 was read as PP1 inh inactive, PP5 primary inactive, IDE cell inh inactive, SKKanGAS inh inactive, IDE act inactive and Granule exo inh inactive.
Screening COCCCNC(=O)CCC(=O)NNc1nc2ccccc2c2nc(C)nn12 returned PP1 inh inactive, PP5 primary inactive, IDE cell inh inactive, SKKanGAS inh inactive, IDE act inactive and Granule exo inh inactive.
For Cc1ccc2[nH]c(=O)c(CN(C(=O)c3cccs3)c3ccccc3)cc2c1 the results were PP1 inh inactive, PP5 primary inactive, IDE cell inh inactive, SKKanGAS inh inactive, IDE act inactive and Granule exo inh inactive.
Screening Cc1sc2ncnc(OCC(=O)NC3CCS(=O)(=O)C3)c2c1C (stereo not given) returned PP1 inh inactive, PP5 primary inactive, IDE cell inh inactive, SKKanGAS inh inactive, IDE act inactive and Granule exo inh inactive.
C=CCN1C(=O)/C(=C\c2ccc(Oc3nc(N4CCOCC4)nc(N4CCOCC4)n3)c(OC)c2)SC1=S was read as PP1 inh inactive, PP5 primary inactive, IDE cell inh inactive, SKKanGAS inh inactive, IDE act inactive and Granule exo inh inactive.
COc1ccc([N+](=O)[O-])cc1/C=N/NC(=O)/C(=C\c1cccs1)NC(=O)c1ccccc1 was read as PP1 inh inactive, PP5 primary inactive, IDE cell inh 28.2, SKKanGAS inh inactive, IDE act inactive, Granule exo inh inactive, IDE inh confirm inactive and HEK cytotox inactive.
`COc1ccc(Nc2nccc(-c3cccc(N)c3)n2)cc1` gave PP1 inh inactive, PP5 primary inactive, IDE cell inh inactive, SKKanGAS inh inactive, IDE act inactive and Granule exo inh inactive.
Screening NC(=O)c1cccc(C(N)=O)n1 returned PP1 inh inactive, PP5 primary inactive, IDE cell inh inactive, SKKanGAS inh inactive, IDE act inactive and Granule exo inh inactive.
`c1ccc2c(c1)CCN(c1ncnc3c1[nH]c1ccccc13)C2` gave PP1 inh inactive, PP5 primary inactive, IDE cell inh 20.6, SKKanGAS inh inactive, IDE act inactive, Granule exo inh inactive, IDE inh confirm 17.4 and HEK cytotox 80.3.
